Measured values published in PubChem BioAssay (Tox21).
Inconclusive results are not listed. The source made the active and inactive calls. Unless noted, calls follow the shape of the dose curve; as a rule, active = well fitted curve in the direction sought with a large enough effect in the repeat runs; inconclusive = weak or mixed curves; inactive = no such curve, though single readings can be large; an effect the other way counts as inactive or inconclusive.

Legend:
[1] = qHTS assay for small molecules that induce genotoxicity in human embryonic kidney cells expressing luciferase-tagged ATAD5 (AID 651632); also: nearly all actives have a fitted effect of over 15% in size
Method in brief: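 Test compounds were delivered by pin tool onto HEK293T reporter cells (2,000/well) expressing ATAD5 fused to luciferase. After 16 hr at 37C, 5% CO2, Amplite was added for 30 min at room temperature and luminescence was measured.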

[2] = qHTS assay for small molecule agonists of the p53 signaling pathway - cell viability (AID 651633; calls by dose curve; also: series mostly up to about 83 µM; nearly all actives have a fitted effect of over 30% in size)
Method in brief: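 Viability counter-read: CellTiter-Glo luminescence (30 min, room temperature) in the same p53RE-bla plates. These plates had been exposed to compounds for 16 h at 37 C.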

[3] = qHTS assay for small molecules that induce genotoxicity in human embryonic kidney cells expressing luciferase-tagged ATAD5 - cell viability (AID 651634; calls by dose curve; also: nearly all actives have a fitted effect of over 25% in size)
Method in brief: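 Quantitative high-throughput format. HEK293T cells expressing ATAD5 fused to luciferase were plated at 2,000 cells/well and treated 15.5 hr with compound versus DMSO. Viability was determined by fluorescent live-cell protease substrate, 30 min at 37C.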

[4] = qHTS assay for small molecule disruptors of the mitochondrial membrane potential - cell viability (AID 720634; calls by dose curve;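 also: human HepG2 liver cancer cells; series mostly up to about 83 µM; nearly all actives have a fitted effect of over 20% in size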)
Method in brief: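 Same-well counter-screen: following the MMP dye addition, CellTiter-Glo was added to 1 hr compound-treated HepG2 cells and luminescence read after 30 min at room temperature.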

[5] = qHTS assay for small molecule disruptors of the mitochondrial membrane potential (AID 720635); also: potency is read from the fitted curve at half-maximal effect
Method in brief: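 Mitochondrial membrane potential tracked with Mito-MPS dye, red aggregates (ex 540/em 590 nm) against green monomers (ex 490/em 535 nm). Compound treatment 1 hr at 37C, dye 30 min in HepG2.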

[6] = qHTS assay to test for compound auto fluorescence at 590 nm (red) in HepG2 cells (AID 720674)
Method in brief: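 Red autofluorescence (Ex/Em 540/590 nm, Rose Bengal sodium equivalents) was measured in HepG2 cells, 2,000 per well in MEM plus 10% FBS, plated overnight at 37 C. Readings were taken 1 hr after adding 23 nL compound or DMSO, at 37 C and 5% CO2.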

[7] = qHTS assay to test for compound auto fluorescence at 535 nm (green) in HepG2 cells (AID 720675)
[8] = qHTS assay to test for compound auto fluorescence at 460 nm (blue) in HEK293 cells (AID 720678)
Method in brief: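 Intrinsic compound fluorescence is recorded in live HEK293 cultures after overnight incubation at 37C, 5% CO2, using excitation 405 nm and emission 460 nm. Values are referenced to triamterene.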

[9] = qHTS assay to test for compound auto fluorescence at 590 nm (red) in HEK293 cells (AID 720679)
Method in brief: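 Red autofluorescence, HEK293 cells: 2,000 cells/well; attach 4-5 hr 37C; add 23 nL cpd or DMSO; incubate o/n 37C 5% CO2; read Ex540/Em590; Rose Bengal sodium reference.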

[10] = qHTS assay for small molecule agonists of the p53 signaling pathway (AID 651631; calls by dose curve; also: nearly all actives have a fitted effect of over 15% in size)
Method in brief: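 Readout was fluorescence from the LiveBLAzer FRET substrate, applied for 2 h at room temperature after 16 h compound exposure at 37 °C. Cells were the p53RE-bla HCT-116 line, with beta-lactamase driven by p53 response elements.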
% is scaled to controls: 0 for no effect and ±100 for the full control effect.

O=S(=O)(O)c1cc(I)c(O)c2ncccc12
inactive: Potency [1] | outcome [2] | outcome [3] | outcome [4] | Potency [5] | outcome [6] | outcome [7] | outcome [8] | outcome [9]

CCCCNCC
inactive: Potency [1] | outcome [2] | outcome [3] | outcome [4] | Potency [5] | outcome [6] | outcome [8] | outcome [9]

CC(=O)Nc1ccc(OCCOCCOc2ccc(NC(C)=O)cc2)cc1
inactive: Potency [1] | outcome [2] | outcome [3] | outcome [4] | Potency [5] | outcome [6] | outcome [7] | outcome [8] | outcome [9]

C=CCCCCCCCCOC(C)=O
inactive: Potency [1] | outcome [2] | outcome [3] | outcome [4] | Potency [5] | outcome [6] | outcome [7] | outcome [8] | outcome [9]

CC(=O)c1ccc2ccc3ccccc3c2c1
active: Potency [5] 30.5 µM
inactive: Potency [1] | outcome [2] | outcome [3] | outcome [4] | outcome [6] | outcome [7] | outcome [8] | outcome [9]

c1cc2ccc3ccc4ccc5cccc6c(c1)c2c3c4c56
inactive: activation [1] 2.87% [at 3.63 µM] | activity change, negative = cytotoxicity [2] 10.5% [at 3.63 µM] | activity, negative = cytotoxicity [3] 31.3% [at 3.63 µM] | activity change, negative = cytotoxicity [4] 7.58% [at 3.63 µM] | ratio activity, negative = MMP loss [5] 16.7% [at 3.63 µM] | fluorescence, relative to Rose Bengal [6] 0.113% [at 3.72 µM] | fluorescence, % of triamterene [8] 1.23% [at 3.72 µM] | fluorescence, % of fluorescent control [9] 0.132% [at 3.72 µM]

CC(C)(C)C(=O)CCc1ccc(Cl)cc1
inactive: Potency [1] | outcome [2] | outcome [3] | outcome [4] | Potency [5] | outcome [6] | outcome [7] | outcome [8] | outcome [9]

CC(C)(C)C(=O)CC(=O)C(C)(C)C
inactive: Potency [10] | outcome [2] | outcome [3] | outcome [4] | outcome [6] | outcome [8] | outcome [9]

O=Cc1ccccc1S(=O)(=O)O
inactive: Potency [1] | outcome [2] | outcome [3] | outcome [4] | Potency [5] | outcome [6] | outcome [7] | outcome [8] | outcome [9]

CC(=O)OC1CCC(C(C)(C)C)CC1 (configuration not stated)
inactive: Potency [10] | outcome [2] | outcome [3] | outcome [4] | outcome [6] | outcome [7] | outcome [8] | outcome [9]

Cc1ccc(OC(=O)CC(C)C)cc1
inactive: Potency [1] | outcome [2] | outcome [3] | outcome [4] | Potency [5] | outcome [6] | outcome [8] | outcome [9]

C[C@H]1COc2c(C3(N)CC3)c(F)cc3c(=O)c(C(=O)O)cn1c23
inactive: Potency [1] | outcome [2] | outcome [3] | outcome [4] | Potency [5] | outcome [6] | outcome [7] | outcome [8] | outcome [9]

CC(C)OCCO
inactive: Potency [1] | outcome [2] | outcome [3] | outcome [4] | Potency [5] | outcome [6] | outcome [7] | outcome [8] | outcome [9]

CC(=O)SCC(CC(=O)c1ccc(C)cc1)C(=O)O (configuration not stated)
inactive: Potency [1] | outcome [2] | outcome [3] | outcome [4] | Potency [5] | outcome [6] | outcome [7] | outcome [8] | outcome [9]

COC(=O)C(c1ccccc1Cl)N1CCc2sccc2C1 (configuration not stated)
inactive: Potency [10] | outcome [3] | outcome [4] | Potency [5] | outcome [6] | outcome [7] | outcome [8] | outcome [9]

CC(CC(=O)Cl)CC(C)(C)C (configuration not stated)
inactive: Potency [1] | outcome [2] | outcome [3] | outcome [4] | Potency [5] | outcome [6] | outcome [7] | outcome [8] | outcome [9]

CCN1CCN(C(=O)N[C@@H](C(=O)N[C@@H]2C(=O)N3[C@@H]2SC(C)(C)[C@H]3C(=O)O)c2ccccc2)C(=O)C1=O
inactive: Potency [1] | outcome [2] | outcome [3] | outcome [4] | Potency [5] | outcome [6] | outcome [7] | outcome [8] | outcome [9]

CCCCCCCCCCCCCCCC/C=C/C1CC(=O)OC1=O (configuration not stated)
inactive: Potency [10] | outcome [2] | outcome [3] | outcome [4] | outcome [6] | outcome [7] | outcome [8] | outcome [9]

CCC(C)c1nccnc1OC (configuration not stated)
inactive: outcome [2] | outcome [3] | outcome [4] | Potency [5] | outcome [6] | outcome [7] | outcome [8] | outcome [9]

O=C(O)Cc1c(Cl)ccc(Cl)c1Cl
inactive: Potency [1] | outcome [2] | outcome [3] | outcome [4] | outcome [6] | outcome [7] | outcome [8] | outcome [9]

CCC(=O)OCCOc1ccccc1
inactive: outcome [2] | outcome [3] | outcome [4] | outcome [6] | outcome [7] | outcome [8] | outcome [9]

CCOC(=O)c1ccc(N(C)C)cc1
inactive: Potency [1] | outcome [2] | outcome [3] | outcome [4] | outcome [6] | outcome [8] | outcome [9]

CC(C)C(C)C
inactive: outcome [2] | outcome [3] | outcome [4] | outcome [6] | outcome [7] | outcome [8] | outcome [9]

NNC(=O)CCCCC(=O)NN
inactive: outcome [2] | outcome [3] | outcome [4] | outcome [6] | outcome [7] | outcome [8] | outcome [9]

N=C(N)N1CCc2ccccc2C1
inactive: Potency [1] | outcome [3] | outcome [4] | Potency [5] | outcome [6] | outcome [7] | outcome [8] | outcome [9]

O=C1CC2(CCCC2)CC(=O)N1CCNCC1COc2ccccc2O1 (configuration not stated)
inactive: Potency [1] | outcome [3] | outcome [4] | outcome [6] | outcome [8] | outcome [9]
